The results in this text go back to ChEMBL document CHEMBL3988442, “University of Dundee, Small-Polar-MMV Screening Library” (2021).

Screen size: about 48,000 compounds; about 13,000 (27%) showed an effect of 50% or more. The list shows a part of the results.

The test concerns Wolbachia pipientis. The experiment in a line: Anti-Wolbachia Cell-Based Screen. It counts as functional. Further details: scale not given: in the data most compounds retested in dose-response had high values. As to conditions: 5 µM.
Regarding `Cc1ncc(CN2CCC(n3cc(-c4ccc(F)cc4)nn3)CC2)cn1`, the “Percent Effect” value was 6.515%.

For `Cc1[nH]nc(CCC(=O)NCC2CCCN(C3CCCC3)C2)c1C` (stereo not given), the “Percent Effect” value turned out to be 91.65%.

Turning to `CC(=O)Nc1ccc(CNC2CC(=O)N(Cc3cccc(F)c3)C2)cc1` (stereo not given), the “Percent Effect” value is reported as -1.661%.

`CCn1ccnc1C1CCCN(c2nccc3ccccc23)C1` (stereo not given): the “Percent Effect” value was -22.2%.

Take `COc1ccc2c(ccn2CCC(=O)Nc2n[nH]c(C(C)C)n2)c1`: the “Percent Effect” value was found to be 80.39%.

For the molecule `COc1cc(F)ccc1N(C)Cc1ccccn1`, the “Percent Effect” value is recorded as 9.437%.

As for `COC(=O)[C@@H]1C[C@H](NC(=O)c2cc(=O)[nH]c3ccc(C)cc23)CN1C`, the “Percent Effect” value is reported as 103.5%.

With `O=C(CN1CCc2ccccc21)NCc1ccc(Cl)cc1`, the “Percent Effect” value is -3.042%.

On to `Cc1nccn1-c1cccc(C2CCCN2S(=O)(=O)N(C)C)n1` (stereo not given), for which the “Percent Effect” value turned out to be 5.145%.

On to `CCN1CCOC(CNCc2ccccc2OCC(=O)N(C)C)C1` (stereo not given), for which the “Percent Effect” value is reported as -2.531%.

With `O=S(=O)(Cc1ccc(F)cc1)N1CCN(CC(O)C2CC2)CC1` (stereo not given), the “Percent Effect” value is -13.11%.

`COc1ccc2c(c1)C(=O)N(C)C1(CCN(CC3CC3)CC1)N2`: the “Percent Effect” value was -12.56%.

For the molecule `CS(=O)(=O)c1ccc(OCCNCc2ccc(F)cc2)cc1`, the “Percent Effect” value is -11.24%.

`Cc1cnc(NC(=O)N2CCCCCC2)s1`: the “Percent Effect” value is on record as -6.378%.

For `CN1CCCC(C(=O)N2CCC(Oc3ccc(C#N)cn3)CC2)C1` (stereo not given), the “Percent Effect” value is given as 3.335%.

In the case of `COc1ccc(Cl)cc1-c1cc(NC(=O)C2CNC(=O)N2)[nH]n1` (stereo not given), the “Percent Effect” value is given as 7.586%.

As to `CCC(NC(=O)c1ccco1)c1ccccc1OCC(=O)N1CCCC1` (stereo not given), the “Percent Effect” value came out at 7.206%.

In the case of `COCCN1CCC(NCc2ccc(Cl)cc2)C1` (stereo not given), the “Percent Effect” value is 79.9%.

In the case of `CCN1CC(C(=O)N2CCC(Oc3ccccc3C)CC2)CC1=O` (stereo not given), the “Percent Effect” value is reported as -3.691%.

On to `CC(C)(O)CCc1ccc(C(=O)N2CCN(CC3CCCC3)CC2)cc1`, for which the “Percent Effect” value is listed as -6.284%.

In the case of `CN(C)CCNC(=O)c1cc2n(n1)CCN(C(=O)c1ccco1)C2`, the “Percent Effect” value was -13.42%.

Turning to `OCC(O)CSCc1nnc(-c2ccc(Cl)cc2)o1` (stereo not given), the “Percent Effect” value came out at -3.672%.

As to `CCc1n[nH]c(C2CN(Cc3nccn3CC)CCO2)n1` (stereo not given), the “Percent Effect” value is listed as -1.514%.

For `Cc1nc(CN2C(=O)COC3(CCN(C(N)=O)CC3)C2C)cs1` (stereo not given), the “Percent Effect” value was found to be 117.7%.

`CNC(=O)c1ccnc(N2CCCC(COc3cccc(C)c3)C2)c1` (stereo not given): the “Percent Effect” value came to -58.5%.

For `C[C@@H]1CN(C(=O)C2(Cn3cccn3)CC2)CC[C@@]1(O)C1CC1`, the “Percent Effect” value was 95.17%.

With `CCn1c(Cn2cncn2)nnc1C1CCN(Cc2ccncc2)CC1`, the “Percent Effect” value is recorded as -0.7206%.

As to `Cc1nn(C)c(C)c1NC(=O)CN1CCOC(Cn2cccn2)C1` (stereo not given), the “Percent Effect” value is given as -5.215%.

Take `CC(=O)N1CCCN(C(=O)NCCc2ccc(Cl)s2)CC1`: the “Percent Effect” value was 4.085%.

For the molecule `CC(C)c1nc(CN(C)C2CCN(CC(F)(F)F)C2)no1` (stereo not given), the “Percent Effect” value is reported as 0.6339%.

Turning to `NC(=O)COc1ccc(C(=O)NCCc2ccco2)cc1`, the “Percent Effect” value worked out at -0.9721%.

As for `COc1cc(N2C[C@H]3CN(C(=O)c4cnccn4)C[C@H]3C2)ncn1`, the “Percent Effect” value turned out to be 6.779%.

As for `O=C(Cc1ccccc1)N1Cc2nccn2CC(CN2CCCC2)C1.O=C(O)C(F)(F)F` (stereo not given), the “Percent Effect” value was 14.72%.

As to `Cl.O=C(Nc1nc2c(s1)CNCC2)NC1CCCC1`, the “Percent Effect” value was 156.5%.

For the molecule `CC(C)NC(=O)COc1nc(C(C)(C)C)no1`, the “Percent Effect” value is -1.58%.

As to `Cc1nnsc1C(=O)N1CCN(C(=O)C2CCC2)[C@@H]2CS(=O)(=O)C[C@@H]21`, the “Percent Effect” value is 2.369%.

`CCn1ccnc1CN(C)CC1CCCN1c1cccnn1` (stereo not given): the “Percent Effect” value is reported as 7.087%.

With `CCc1ccc(C(=O)Nc2cc(N3CCNC3=O)ccc2Cl)o1`, the “Percent Effect” value is recorded as 2.04%.

`COCCOc1ccc(-c2noc([C@@H]3CCCN3C3CCC3)n2)cn1`: the “Percent Effect” value turned out to be -15.03%.

For `O=C(c1cnnn1-c1ccccc1)N1CCCC(c2ccn[nH]2)C1` (stereo not given), the “Percent Effect” value came to 106%.

Turning to `Cc1ccnc(C2CCN(C(=O)c3cnn(C)c3)CC2)n1`, the “Percent Effect” value came out at 85.52%.

Consider `COc1ccc([C@@H]2CN(Cc3ccncc3)C[C@H]2N(C)C)cc1`, for which the “Percent Effect” value is 115.9%.

Consider `CNS(=O)(=O)c1ccc(CN2CCC(c3ccncc3)CC2)cc1`, for which the “Percent Effect” value worked out at -2.48%.

As to `COCCn1c2c(ccc1=O)CC(NCc1cnn(C)c1)CC2` (stereo not given), the “Percent Effect” value stood at 90.26%.

For `CC(C)c1nnc(CNCC2CCCN2c2cccnn2)o1` (stereo not given), the “Percent Effect” value is -19.57%.

Take `c1coc(-c2noc(CN3CCCC(Cn4cncn4)C3)n2)c1` (stereo not given): the “Percent Effect” value is -0.1927%.

`Cn1ccc(C(=O)N2CCCC(n3cncn3)C2)cc1=O` (stereo not given): the “Percent Effect” value is given as 3.949%.

Regarding `O=C(O)C(F)(F)F.O=C1CCCN1Cc1nnc2n1CCN(Cc1ccco1)CC2`, the “Percent Effect” value is 95.89%.

For the molecule `O=C(NCC1CC[C@@H]2[C@@H]1OCCN2Cc1cccs1)c1ccco1.O=C(O)C(F)(F)F` (stereo not given in full), the “Percent Effect” value was 0.6461%.

Take `O=C(NCC1CC1)[C@@H]1C[C@@H]2CCN(Cc3ccccc3)C[C@H]2O1`: the “Percent Effect” value stood at 100.1%.

Regarding `CC1(C(=O)N2CCOCC2)CN(Cc2ncc[nH]2)CCO1` (stereo not given), the “Percent Effect” value is given as 90.74%.

`O=C(O)C1c2nc[nH]c2CCN1Cc1ccccc1-c1ccccc1` (stereo not given): the “Percent Effect” value is -6.694%.

For `NC(=O)CN1CC2(CCC1=O)CCN(Cc1ccc(F)cc1Cl)CC2`, the “Percent Effect” value is given as 0.9976%.

Regarding `CC(=O)N1CCN(C(=O)c2snnc2C)[C@H]2CS(=O)(=O)C[C@H]21`, the “Percent Effect” value is given as -13.7%.

Turning to `O=c1cc(CN2CCCC(CCc3c(F)cccc3F)C2)[nH]c(=O)[nH]1` (stereo not given), the “Percent Effect” value is listed as -9.358%.

For `CN(CCc1ccncc1)C(=O)C1CSCN1C(=O)CC(C)(C)C` (stereo not given), the “Percent Effect” value turned out to be 109.1%.

Turning to `COc1cc(C)cc(-c2nc3c([nH]2)CCNC3)c1OC`, the “Percent Effect” value is on record as 7.084%.

As to `Cc1nn(CCO)cc1CN1CCCN(C2CCCC2)CC1`, the “Percent Effect” value is 15.64%.

Turning to `Cc1ccc(C(=O)N2CCN(C)C3(CCC(=O)N(C)CC3)C2)c(F)c1` (stereo not given), the “Percent Effect” value came out at 104.4%.

As for `CNCc1cc(F)ccc1Oc1ccc(F)cc1F`, the “Percent Effect” value worked out at 116%.

`CCc1nc(CN2CCCC(N(C)Cc3cnc(C)s3)C2)no1` (stereo not given): the “Percent Effect” value was -6.39%.

Turning to `CC(C)(O)CCc1cccc(C(=O)N2CCC3(CCO3)CC2)c1`, the “Percent Effect” value was 8.25%.

With `CN(CCN(C)S(=O)(=O)CC1CCOCC1)c1ccccc1`, the “Percent Effect” value was -10.63%.

Consider `CCN(CC)S(=O)(=O)CCNc1nnc(C(C)C)s1`, for which the “Percent Effect” value was 4.911%.

In the case of `CCn1ncnc1C(C)Nc1cc(C2CCNCC2)nc(C)n1` (stereo not given), the “Percent Effect” value is given as 90.92%.

In the case of `COc1c(C2CCCN2C(=O)c2cc(C3CC3)on2)c(C)nn1C` (stereo not given), the “Percent Effect” value is given as -11.04%.

For `CSCc1cccc(S(=O)(=O)NCCCO)c1`, the “Percent Effect” value is -5.091%.

For `CC(CNC(=O)c1nc(N2CCOCC2)ncc1Cl)c1ccccc1` (stereo not given), the “Percent Effect” value is listed as -18.26%.

Take `CCCc1cc(NCc2ccc(CO)cc2)n2nccc2n1`: the “Percent Effect” value is -5.904%.

`CC(C)(CNC(=O)c1ccco1)CNC(=O)c1ccco1`: the “Percent Effect” value was -33.3%.
